# This is a sample that favours compounds with a hit; in the whole collection about 2.6% have one here.
# p53ts 32C kill: kills p53ts cells at the permissive temperature; 0.93% of 130,000 active; AID 924; Potency, µM (highest dose often 46.1 µM), without a hit: at the highest dose activity change, negative = cytotoxicity, most hits filed as cytotoxic; H1299-p53A138V at 32C, ATP luminescence viability, 24 h;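 also: 0% = DMSO and -100% = full killing by reference compound; nearly all actives have a fitted effect of over 55% in size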
#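 H1299-p53 A138V cells (temperature-sensitive p53) exposed 24 h to up to 46 uM compound at 32C, where p53 is wild-type in conformation. Viability read as ATP luminescence and normalised to DMSO and 100 uM tamoxifen. AC50 fitted with the Hill equation.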
# FLuc inh: blocks Photinus pyralis firefly luciferase activity; P08659; purified firefly luciferase, luminescence, 8 min; Potency, µM (top dose mostly 57.1 µM), for inactives: top-dose activity change, negative = inhibition, actives largely listed as inhibitors; 2.2% of 72,000 active; AID 411; also: nearly all actives have a fitted effect of over 40% in size
# Target sequence (P08659 whole entry, looked up): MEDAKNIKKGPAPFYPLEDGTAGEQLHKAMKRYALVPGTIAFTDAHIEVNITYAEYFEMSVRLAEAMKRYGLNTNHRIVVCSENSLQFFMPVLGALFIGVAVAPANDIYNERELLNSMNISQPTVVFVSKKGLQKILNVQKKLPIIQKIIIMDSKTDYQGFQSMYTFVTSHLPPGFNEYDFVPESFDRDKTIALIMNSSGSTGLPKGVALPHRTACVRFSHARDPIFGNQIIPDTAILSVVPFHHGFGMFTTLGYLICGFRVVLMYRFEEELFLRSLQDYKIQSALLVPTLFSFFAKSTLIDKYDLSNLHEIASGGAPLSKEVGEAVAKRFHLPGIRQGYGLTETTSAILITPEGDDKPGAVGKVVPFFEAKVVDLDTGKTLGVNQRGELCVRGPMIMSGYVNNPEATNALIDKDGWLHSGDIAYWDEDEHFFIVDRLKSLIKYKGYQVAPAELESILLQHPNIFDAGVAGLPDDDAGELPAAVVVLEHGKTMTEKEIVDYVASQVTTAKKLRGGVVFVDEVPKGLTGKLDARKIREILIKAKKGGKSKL
#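 Here, luciferase activity is measured as luminescence following an 8 min room-temperature reaction at 10 uM ATP, pH 7.2. Every library sample is titrated.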
# p53ts 39C tox: kills p53ts cells at the nonpermissive temperature. H1299-p53A138V viability at 39C, ATP luminescence, 24 h. Potency, µM (highest dose often 46.1 µM), for the others: at the top dose activity change, negative = cell killing, hits mostly cytotoxic. 1.5% of 130,000 active. AID 902; also: nearly all actives have a fitted effect of over 55% in size
# * hit, by the source's call; ? = inconclusive; nt = not tested or not shown; [ ] = remark or other dose. Calls follow the shape of the dose curve; as a rule, active = well fitted curve in the direction sought with a large enough effect; inconclusive = small, poorly fitted or top-dose-only effect, or another doubt; inactive = no such curve, though single readings can be large; an effect the other way counts as inactive or inconclusive. Unless noted, % is scaled to controls: 0 for no effect and ±100 for the full control effect; potency is read from the fitted curve at half-maximal effect.
SMILES,p53ts 32C kill,FLuc inh,p53ts 39C tox
Cc1ccc(C2=CC(c3c(F)cccc3Cl)n3ncnc3N2)cc1C (centres undefined),12.8%,nt,2.5%
COCCNc1nc(-c2ccc(C(=O)N(C)C)cc2)nc2ccccc12,?,-3.1%[2.29 µM],?
CCN(CC)S(=O)(=O)c1nnc(NC(=O)COc2ccccc2)s1,-4.0%,nt,-4.6%
Clc1cccc(-n2ncc3c(N4CCCCC4)ncnc32)c1,3.16µM*,nt,6.31µM*
O=c1c(CCc2ccccc2)nc2cnc(N3CCOCC3)nc2n1-c1ccccc1,1.4%,-0.1%[11.4 µM],2.3%
CC(C)CC(=O)NCC(c1ccc2c(c1)OCO2)N1CCN(c2ccccc2F)CC1 (centres undefined),-8.5%,nt,-21.6%
CC(=O)NCCNc1nc(-c2ccc(N(C)C)cc2)nc2ccccc12,?,-9.7%[2.29 µM],12.6µM*
O=C(CSCCO)Nc1cc(C(F)(F)F)ccc1Cl,-2.7%,2.5%,5.2%
CCc1cccc(NC(=O)Cn2c(=O)n(CC(=O)NCCc3ccccc3)c(=O)c3ccccc32)c1,10µM*,nt,6.31µM*
Cc1ccc2c(=O)cc(C(=O)Nc3sc4c(c3C(=O)NCC3CCCO3)CCCC4)oc2c1C (centres undefined),-4.6%,nt,24.3%
CC1(C)CC(=O)c2sc(N3CCCCC3)nc2C1,-12.6%,-8.7%,-10.2%
Cc1cc(C)cc(OC(=O)c2cc(-c3ccc4c(c3)OCCO4)on2)c1,?,nt,12.6µM*
O=C(Nc1ccc(F)cc1)C1CCN(S(=O)(=O)c2ccc3c(c2)CCCN3C(=O)C2CCC2)CC1,4.8%,nt,-27.1%
CCOc1cc(-c2ccc(OC(=O)c3ccc(Cl)cc3)c(OC)c2)cc(=O)c2c(C)oc(C)c12,-12.6%,nt,-9.7%
O=C(Nc1cc2c(cc1C(=O)c1ccccc1Br)OCCO2)c1ccccc1,3.9%,nt,2.3%
Cc1cc(C)cc(NC(=O)Cn2c(=O)n(CC(=O)NCCc3ccccc3)c(=O)c3ccccc32)c1,?,nt,20µM*
COc1cccc(-c2cc(C(=O)N/N=C/c3ccccc3O)[nH]n2)c1,?,nt,10µM*
Cc1cccc2c1-c1sc(C(=O)N3CCN(c4cccc(Cl)c4)CC3)cc1CO2,8.9%,nt,-16.0%
CC(Nc1ncnc2c1cnn2-c1cccc(Cl)c1)c1ccccc1 (centres undefined),-1.6%,nt,-3.7%
c1ccc(CSc2nnc(C3CCNCC3)o2)cc1,0.5%,nt,-3.3%
CCc1ccc2oc(-c3cc(N)cc(C)c3O)nc2c1,?,2.51µM*,?
CCc1ccc(-c2nc(CN3CCCC(C(=O)N4CCN(c5cc(Cl)ccc5C)CC4)C3)c(C)o2)cc1 (centres undefined),12.6µM*,nt,?
COc1cc(/C=c2\sc3nc(-c4ccncc4)nn3c2=O)ccc1OC(C)=O,-20.6%,3.16µM*,-1.9%
CC(C)c1ccc2oc(-c3cc(NC(=O)c4cccnc4)ccc3Cl)nc2c1,20µM*,nt,?
NC(=O)c1ccc(-c2nc(-c3ccc4c(c3)OCO4)c(-c3ccccn3)[nH]2)cc1,14.1%,7.94µM*,8.2%
SMILES,p53ts 32C kill,FLuc inh,p53ts 39C tox
COc1cccc(CN2CCCN(Cc3ccc(F)cc3)S2(=O)=O)c1,4.1%,nt,-9.0%
O=C(O)CC(NC(=O)c1ccccc1NC(=O)c1ccccc1)C(=O)O (centres undefined),3.7%,-5.6%,8.0%
COC(=O)CC1C(=O)NCCN1C(=O)CSc1nnc(Nc2ccc(OC)cc2)s1 (centres undefined),?,15.8µM*,?
Cc1ccc(N2CCN(C(=O)NCc3noc4ccccc34)CC2C)cc1 (centres undefined),9.1%,nt,-4.0%
Cc1cc(NC(=O)Cc2ccccc2)cc(-c2nc3ccccc3o2)c1O,-0.4%,nt,19.4%
Cc1oc(-c2cccc(Br)c2)nc1CN1CCC(C(=O)NCc2ccccc2)CC1,-1.4%,nt,-0.3%
COc1ccc2sc(N(Cc3cccnc3)C(=O)C3COc4ccccc4O3)nc2c1 (centres undefined),-3.4%,nt,-14.7%
Cc1ccc(NC(=O)CSc2nnc3[nH]c(=O)cc(-c4ccccc4)n23)cc1Cl,?,nt,1.58µM*
Cc1cnc(CNc2nc(-c3ccccc3C(F)(F)F)nc3ccccc23)cn1,4.8%,-3.1%[2.29 µM],-0.5%
O=C(Nc1nnc(-c2ccccc2Cl)o1)c1ccco1,12.6µM*,12.6µM*,10µM*
Cc1ccc(NC(=O)c2oc3ccccc3c2NC(=O)c2ccc(F)c(F)c2)cc1,-16.6%,nt,-11.7%
COc1ccc(CNc2nc(-c3ccc(OC)cc3)cc(C(F)(F)F)n2)cc1,-7.0%,nt,-2.3%
Cc1oc2ccc(O)c(CN(C)Cc3ccccc3)c2c1C(=O)Nc1cccc(Cl)c1C,-5.5%,nt,-20.8%
Cc1cc(NC(=O)CSc2ccc(-c3nc4cc(C)c(C)cc4[nH]3)cn2)no1,?,0.316µM*,?
Cn1c(/C(C#N)=C(\O)COc2ccc3ccccc3c2)nc2ccccc21,2.3%,7.6%,-10.3%
CCOc1ccc(CNC(=O)c2ccc(NC(=O)N3CCSc4ncccc43)cc2)cc1OC,6.5%,nt,-27.1%
Fc1ccc(F)c(Nc2c3c(nc4ccc(Cl)cc24)CCC3)c1,-13.5%,nt,-7.1%
Nc1ccc2oc(-c3ccccc3Cl)nc2c1,nt,3.16µM*,?
O=C(O)CCn1nnc(-c2cccs2)n1,2.4%,5.5%,3.5%
CC(C)c1ccc(-c2nnn(CCC(=O)O)n2)cc1,10µM*,?,?
CCc1ccccc1NC(=O)c1nn(-c2ccc(C)cc2)c(=O)c2c1c1ccccc1n2C,-3.9%,nt,-17.9%
CCC1Oc2ccc(C)cc2N(CC(=O)NCc2ccc(F)cc2)C1=O (centres undefined),4.4%,nt,-16.3%
Cc1ccccc1OCC(=O)Nc1cccc(N(C)S(C)(=O)=O)c1,-18.4%,20µM*,-21.5%
COc1cccc(CNC(=O)CCc2c(C)nc3c(c2C)c(=O)n(C)c(=O)n3C)c1,9.5%,nt,-6.2%
Cc1ccc(C)c(N2CCN(C(=O)c3cc4ccccc4oc3=O)CC2)c1,9.9%,-1.1%,12.5%
SMILES,p53ts 32C kill,FLuc inh,p53ts 39C tox
Cc1cc(C)c(C)c(OCc2nc(-c3cccnc3)no2)c1,3.4%,5.7%,0.1%
COc1ccc(C(=O)Oc2ccc(/C=N/O)cc2)cc1,7.7%,12.6µM*,-6.6%
Cc1c(N=c2c(=O)c3ccccc3c2=O)c(=O)n(-c2ccccc2)n1C,10µM*,-27.9%,12.6µM*
C[C@H](NC(=O)OC(C)(C)C)c1nnc(SCc2ccc(Cl)cc2Cl)o1,3.1%,nt,-11.7%
Nc1c(C(=O)NCc2ccccc2)nnn1Cc1cccc(Br)c1,6.9%,nt,?
COc1cccc(OCCSc2nnc3sc4ccccc4n23)c1,?,-14.1%,-28.5%
O=C(c1ccco1)N1CCN(c2ncnc3c2cnn3-c2ccccc2)CC1,-6.2%,-5.7%,-3.1%
Nc1ccc2oc(-c3cc(Br)ccc3Cl)nc2c1,nt,-5.4%[25.5 µM],nt
O=C(CSC1=Nc2ccccc2N=C(c2ccc(F)cc2)C1)Nc1cc(F)ccc1F,-5.5%,nt,-20.1%
O=C(CN1C(=O)COc2ccc(Cl)cc21)Nc1ccc(F)cc1,0.1%,nt,-5.0%
CCc1cc2c(c(CC)n1)CCC(=O)N2Cc1ccc(-c2ccccc2-c2nn[nH]n2)cc1,12.6%,15.8µM*,7.3%
Cc1cc2nc(-c3cccnc3SCC(=O)NCc3ccco3)[nH]c2cc1C,5.01µM*,3.98µM*,5.01µM*
O=c1c(O)c(-c2ccc(O)c(O)c2)oc2c(OC[C@H]3O[C@@H](O)[C@@H](O)[C@H](O)[C@@H]3O)c(O)cc(O)c12,nt,-1.6%[11.4 µM],nt
COc1ccc(S(=O)(=O)N(CCc2ccccc2)CC(=O)Nc2cccc(OC)c2)cc1,0.4%,nt,-24.0%
CCOc1ccc(OCC)c(NC(=O)c2cc(S(=O)(=O)N3CCc4ccccc43)cn2C)c1,15.8%,nt,-3.4%
O=c1cnn(-c2ccccc2)c(-c2ccccc2)c1,-10.2%,12.6µM*,-23.9%

# From PubChem BioAssay
